PubChem BioAssay AID1159580 (chemical genetic matrix, 2015)
Out of some 5,500 compounds screened, about 2,000 (36%) were called active. Another 18% or so got no clear call; they are omitted. Cut-off read from the data, not from the text of the source: active = normalized growth mostly below about 0.91 (no sharp cut-off); inconclusive = no clear call, values can overlap the other calls; inactive = mostly above about 0.92. Some of the results follow.

Assay: chemical genetic growth profiling, strain panel (AID 1159580);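 note: tested at 20 µM; growth read once vehicle control cultures reached saturation at 30 °C; 1 = growth at the plate median or of vehicle wells; lower values mean less growth of the strain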
Conditions: growth OD

Measured: normalized growth

Nc1ccc(S(=O)(=O)Nc2nccs2)cc1
inactive: S. cerevisiae deletion strains, locus YJR075W, strain HOC1, stronger effect = lower value 1.01 | S. cerevisiae deletion strains, locus YKL009W, strain mrt4, stronger effect = lower value 0.999 | S. cerevisiae deletion strains, locus YKL068W, stronger effect = lower value 0.99 | S. cerevisiae deletion strains, locus YKL085W, strain MDH1 (second series), stronger effect = lower value 0.99 | S. cerevisiae deletion strains, locus YKL085W, strain MDH1, stronger effect = lower value 0.99 | S. cerevisiae deletion strains, locus YKL160W, strain elf1, stronger effect = lower value 1.02 | S. cerevisiae deletion strains, locus YKL190W, strain CNB1, stronger effect = lower value 1.01 | S. cerevisiae deletion strains, locus YKR001C, strain vps1, stronger effect = lower value 1.02 | S. cerevisiae deletion strains, locus YKR026C, strain gcn3, stronger effect = lower value 1.01 | S. cerevisiae deletion strains, locus YKR091W, strain srl3, stronger effect = lower value 1.01 | S. cerevisiae deletion strains, locus YLL001W, strain dnm1, stronger effect = lower value 1.02 | S. cerevisiae deletion strains, locus YLL026W, stronger effect = lower value 1.02 | S. cerevisiae deletion strains, locus YLL041C, strain sdh2, stronger effect = lower value 1.01 | S. cerevisiae deletion strains, locus YLR027C, strain aat2, stronger effect = lower value 1.02 | S. cerevisiae deletion strains, locus YLR039C, strain RIC1, stronger effect = lower value 1.04 | S. cerevisiae deletion strains, locus YLR058C, strain SHM2, stronger effect = lower value 1.01 | S. cerevisiae deletion strains, locus YLR102C, strain apc9, stronger effect = lower value 0.995 | S. cerevisiae deletion strains, locus YLR113W, strain HOG1, stronger effect = lower value 1.02 | S. cerevisiae deletion strains, locus YLR221C, strain rsa3, stronger effect = lower value 1 | S. cerevisiae deletion strains, locus YLR258W, strain gsy2, stronger effect = lower value 1.01 | S. cerevisiae deletion strains, locus YLR262C, strain YPT6 (second series), stronger effect = lower value 1.03 | S. cerevisiae deletion strains, locus YLR262C, strain YPT6, stronger effect = lower value 1.05 | S. cerevisiae deletion strains, locus YLR268W, strain sec22, stronger effect = lower value 0.948 | S. cerevisiae deletion strains, locus YLR320W, strain mms22, stronger effect = lower value 0.992 | S. cerevisiae deletion strains, locus YLR330W, strain CHS5, stronger effect = lower value 1.01 | S. cerevisiae deletion strains, locus YLR342W, strain FKS1 (second series), stronger effect = lower value 1.03 | S. cerevisiae deletion strains, locus YLR342W, strain FKS1, stronger effect = lower value 1.01 | S. cerevisiae deletion strains, locus YLR357W, strain rsc2, stronger effect = lower value 1.02 | S. cerevisiae deletion strains, locus YLR370C, strain arc18, stronger effect = lower value 1.02 | S. cerevisiae deletion strains, locus YLR371W, strain rom2, stronger effect = lower value 0.996 | S. cerevisiae deletion strains, locus YLR384C, strain iki3, stronger effect = lower value 1.02 | S. cerevisiae deletion strains, locus YLR418C, strain cdc73, stronger effect = lower value 0.997 | S. cerevisiae deletion strains, locus YML016C, strain PPZ1, stronger effect = lower value 1.01 | S. cerevisiae deletion strains, locus YML032C, strain rad52, stronger effect = lower value 0.98 | S. cerevisiae deletion strains, locus YML120C, strain ndi1, stronger effect = lower value 1.02 | S. cerevisiae deletion strains, locus YML124C, strain tub3, stronger effect = lower value 0.997 | S. cerevisiae deletion strains, locus YMR058W, strain fet3, stronger effect = lower value 1.02 | S. cerevisiae deletion strains, locus YMR078C, strain ctf18, stronger effect = lower value 0.994 | S. cerevisiae deletion strains, locus YMR125W, strain sto1, stronger effect = lower value 1 | S. cerevisiae deletion strains, locus YMR129W, stronger effect = lower value 1.01 | S. cerevisiae deletion strains, locus YMR205C, strain PFK2, stronger effect = lower value 1 | S. cerevisiae deletion strains, locus YMR223W, strain ubp8, stronger effect = lower value 1.01 | S. cerevisiae deletion strains, locus YMR231W, strain pep5, stronger effect = lower value 1.01 | S. cerevisiae deletion strains, locus YMR263W, strain SAP30, stronger effect = lower value 1.01 | S. cerevisiae deletion strains, locus YMR307W, strain GAS1, stronger effect = lower value 0.995 | S. cerevisiae deletion strains, locus YNL067W, strain RPL9B, stronger effect = lower value 1.02 | S. cerevisiae deletion strains, locus YNL071W, strain lat1, stronger effect = lower value 1.01 | S. cerevisiae deletion strains, locus YNL128W, strain TEP1, stronger effect = lower value 1.01 | S. cerevisiae deletion strains, locus YNL153C, strain GIM3, stronger effect = lower value 1 | S. cerevisiae deletion strains, locus YNL183C, strain NPR1, stronger effect = lower value 0.948 | S. cerevisiae deletion strains, locus YNL209W, strain ssb2, stronger effect = lower value 1.02 | S. cerevisiae deletion strains, locus YNL233W, strain BNI4, stronger effect = lower value 0.99 | S. cerevisiae deletion strains, locus YNL248C, strain rpa49, stronger effect = lower value 0.998 | S. cerevisiae deletion strains, locus YNL250W, strain rad50, stronger effect = lower value 0.989 | S. cerevisiae deletion strains, locus YNL271C, strain bni1, stronger effect = lower value 0.992 | S. cerevisiae deletion strains, locus YNL298W, strain CLA4, stronger effect = lower value 1 | S. cerevisiae deletion strains, locus YNL307C, strain MCK1, stronger effect = lower value 0.995 | S. cerevisiae deletion strains, locus YNL322C, strain KRE1 (second series), stronger effect = lower value 1.02 | S. cerevisiae deletion strains, locus YNL322C, strain KRE1, stronger effect = lower value 1.01 | S. cerevisiae deletion strains, locus YNR049C, strain mso1, stronger effect = lower value 1.01 | S. cerevisiae deletion strains, locus YNR052C, strain pop2, stronger effect = lower value 1 | S. cerevisiae deletion strains, locus YOL006C, strain TOP1, stronger effect = lower value 1.01 | S. cerevisiae deletion strains, locus YOL012C, strain htz1 1.03 | S. cerevisiae deletion strains, locus YOL147C, strain pex11, stronger effect = lower value 0.992 | S. cerevisiae deletion strains, locus YOR001W, strain rrp6, stronger effect = lower value 1.03 | S. cerevisiae deletion strains, locus YOR061W, strain CKA2, stronger effect = lower value 1.01 | S. cerevisiae deletion strains, locus YOR069W, strain VPS5, stronger effect = lower value 1.01 | S. cerevisiae deletion strains, locus YOR070C, strain gyp1, stronger effect = lower value 1 | S. cerevisiae deletion strains, locus YOR080W, strain dia2, stronger effect = lower value 1.01 | S. cerevisiae deletion strains, locus YOR083W, strain WHI5, stronger effect = lower value 0.98 | S. cerevisiae deletion strains, locus YOR106W, strain vam3, stronger effect = lower value 1.04 | S. cerevisiae deletion strains, locus YOR136W, strain idh2, stronger effect = lower value 0.993 | S. cerevisiae deletion strains, locus YOR144C, strain elg1, stronger effect = lower value 1 | S. cerevisiae deletion strains, locus YOR184W, strain ser1, stronger effect = lower value 1 | S. cerevisiae deletion strains, locus YOR231W, strain MKK1, stronger effect = lower value 1.05 | S. cerevisiae deletion strains, locus YOR265W, strain rbl2, stronger effect = lower value 1.02 | S. cerevisiae deletion strains, locus YOR270C, strain vph1, stronger effect = lower value 1.03 | S. cerevisiae deletion strains, locus YOR290C, strain snf2, stronger effect = lower value 0.997 | S. cerevisiae deletion strains, locus YOR316C, strain cot1, stronger effect = lower value 0.999 | S. cerevisiae deletion strains, locus YPL051W, strain arl3, stronger effect = lower value 1.02 | S. cerevisiae deletion strains, locus YPL055C, strain LGE1, stronger effect = lower value 1.02 | S. cerevisiae deletion strains, locus YPL078C, strain atp4, stronger effect = lower value 1.02 | S. cerevisiae deletion strains, locus YPL106C, strain sse1, stronger effect = lower value 1.03 | S. cerevisiae deletion strains, locus YPL240C, strain hsp82, stronger effect = lower value 1.03 | S. cerevisiae deletion strains, locus YPL241C, strain CIN2, stronger effect = lower value 1.01 | S. cerevisiae deletion strains, locus YPL256C, strain CLN2, stronger effect = lower value 1.02 | S. cerevisiae deletion strains, locus YPR119W, strain clb2, stronger effect = lower value 0.992 | S. cerevisiae deletion strains, locus YPR141C, strain kar3, stronger effect = lower value 0.996 | S. cerevisiae deletion strains, locus YPR163C, strain tif3, stronger effect = lower value 1 | S. cerevisiae deletion strains, locus YPR167C, strain met16, stronger effect = lower value 1 | S. cerevisiae deletion strains, strain wtn01, stronger effect = lower value 0.997 | S. cerevisiae strains, strain wild type, stronger effect = lower value 0.997
